Compounds without any hit were thinned out: in the full panel of roughly 83,000, 20% have a hit.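 Single-concentration screen, 48 h exposure, 96-well plates. Endpoint: percent growth. Below 10 = active.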 Values without a mark were called inactive. Activity calls are given as the source filed them.
The molecules below were run on SK-OV-3 ovarian (assay: NCI-60 one-dose screen, 48 h (100 = growth as untreated, 0 = no growth, -100 = all killed)). Settings: 10 µM unless noted.

**Q.** How did the growth turn out when CCOC(=O)c1cnn(-c2nc(-c3ccc(F)cc3)c(C#N)c(N3CCOCC3)n2)c1N was run?
**A.** The growth was 101%.

**Q.** How did the growth turn out when Cc1c(O)c(=O)ccn1-c1nc2ccccc2s1 was run?
**A.** The growth was 99%.

**Q.** Which growth does the source give for Nc1ccc(C2=NN(C(=O)c3cc(-c4ccc(Cl)cc4)nc4ccccc34)C(c3ccc(Cl)cc3)C2)cc1 (configuration not stated) here?
**A.** The growth was 31.7%.

**Q.** How did the growth turn out when COc1ccc2nc(-c3ccc(OC)c(OC)c3)cc(-c3nnc(SCC(=O)Nc4ccc(C(C)=O)cc4)o3)c2c1 was run?
**A.** Its growth is 109%.

**Q.** For CNCc1cccc2c1OCCOCCOCCN(CCN1CCOCC1)S(=O)(=O)c1ccc(cc1)-c1cnc(N)c(n1)C(=O)N2, which growth is on record?
**A.** Its growth is 17.3%.

**Q.** For COc1cc(C2=NN(C(C)=O)C(c3cccc(Nc4ccnc5cc(C(F)(F)F)ccc45)c3)C2)cc(OC)c1OC (configuration not stated), which growth is on record?
**A.** Its growth is 69.3%.

**Q.** CC(C)CSc1nc(Nc2ccccc2)c(C#N)c(-c2ccc(F)cc2)n1 was tested. Which growth did it give?
**A.** Its growth is 46.8%.

**Q.** How did the growth turn out when CNc1cccc2c1C(=O)c1cccc(N)c1C2=O was run?
**A.** Its growth is 60.5%.

**Q.** With NC(=O)c1ccc(C2C3=C(CCCC3=O)OC3=C2C(=O)c2ccccc2C3=O)cc1 (configuration not stated) as the molecule, how does the growth read?
**A.** The growth was 104%.

**Q.** Which growth does the source give for C=CCn1c(SCC(=O)Nc2ccc(C(=O)/C=C/c3ccc(Cl)cc3)cc2)nnc1-c1cc(OC)c(OC)c(OC)c1 here?
**A.** The growth was 109%.

**Q.** With C=C1C(=O)O[C@H]2[C@H]1CC/C(C=Nc1c(N)cc(F)cc1Br)=C\CC[C@@]1(C)O[C@@H]21 as the molecule, how does the growth read?
**A.** The growth was 87.3%.

**Q.** For COc1cc(-c2csc(NC(=O)Nc3ccc(Cl)cc3)n2)cc(OC)c1OC, which growth is on record?
**A.** The growth was 53.5%.

**Q.** COc1ccc(C(=O)c2cc(OC)c(C)c(OC)c2)cc1OC(=O)CCl was tested. Which growth did it give?
**A.** Its growth is 19.4%.

**Q.** Which growth does the source give for Nc1c(C(=O)Nc2cccc3ccccc23)sc2nc3c(cc12)COCC3 here?
**A.** The growth was 38.6%.

**Q.** How did the growth turn out when CN(C)C(CNc1oc(-c2cccc3ccccc23)nc1C#N)c1ccco1 (configuration not stated) was run?
**A.** The growth was 104%.

**Q.** Cc1cnc(-c2ccc(-c3ccc(NC(=O)Nc4c(F)cc(F)cc4F)cc3F)c3c2C(=O)NC3)[nH]1 was tested. Which growth did it give?
**A.** The growth was 49.6%.

**Q.** With COc1ccc(-c2cc(C(=O)N3N=C(c4ccc(N)cc4)CC3c3ccc(OC)cc3)c3cc(OC)ccc3n2)cc1 (configuration not stated) as the molecule, how does the growth read?
**A.** The growth was 78.3%.

**Q.** COc1cc([C@H](C)c2ccc3ccccc3c2)cc(OC)c1OC was tested. Which growth did it give?
**A.** Its growth is 31%.

**Q.** With O=c1nc(-c2ccccc2)c2cc(-c3ccc(N4CCCC4)nc3)ccc2[nH]1 as the molecule, how does the growth read?
**A.** The growth was 80.6%.

**Q.** How did the growth turn out when Cc1cccc2nc3c(n12)C(=O)C(=O)c1ccccc1-3 was run?
**A.** The growth was 79.5%.

**Q.** CC(=O)Nc1c(C(=O)Nc2ccccc2)sc2nc3c(cc12)C(OC(C)=O)CCC3 (configuration not stated) was tested. Which growth did it give?
**A.** Its growth is 46.6%.

**Q.** For CCN1CCN(c2ccc(NC(=O)Nc3nc4ccc(-c5ccccc5OC)cc4s3)cc2)CC1, which growth is on record?
**A.** Its growth is -12.5% (active).

**Q.** Cc1cc(Cl)cc(CN(Cc2ccccc2)Cc2c(O)ccc3ccccc23)c1O was tested. Which growth did it give?
**A.** Its growth is 97.2%.

**Q.** How did the growth turn out when COC1=CC=CC2(OC)C3(O)CCCc4cccc(c43)N3C(=O)COC132 (configuration not stated) was run?
**A.** The growth was 107%.

**Q.** C=C1C(=O)O[C@H]2[C@H]1CC/C(COC(=O)N1CCC[C@H]1C(=O)Nc1ccc(OC)c(C(N)=O)c1O)=C\CC[C@@]1(C)O[C@@H]21 was tested. Which growth did it give?
**A.** The growth was 88.8%.

**Q.** Cc1cc(C)nc(NS(=O)(=O)c2ccc(Nc3ccc4c5c(n(CCCN(C)C)c(=O)c4c3)-c3ccccc3C5=O)cc2)n1 was tested. Which growth did it give?
**A.** Its growth is 96.1%.

**Q.** With COc1cc(NC(=O)c2cc(O)c(C/C=C(\C)CCC=C(C)C)c(O)c2)cc2c1O[C@]1(C)CC[C@@H](O)C(C)(C)[C@H]1C2 as the molecule, how does the growth read?
**A.** Its growth is 26.9%.

**Q.** How did the growth turn out when CCCCCCN1C(=O)CN=C1Nc1ccc2cc3ccc(NC4=NCC(=O)N4CCCCCC)cc3nc2c1 was run?
**A.** Its growth is 103%.

**Q.** How did the growth turn out when Nc1ccc(C2=NN(C(=O)c3cc(-c4ccc(Cl)cc4)nc4ccccc34)C(c3ccccc3)C2)cc1 (configuration not stated) was run?
**A.** Its growth is 24.6%.

**Q.** CN(CCC#N)C(=O)Nc1ccccc1 was tested. Which growth did it give?
**A.** Its growth is 100%.

**Q.** For C=C(C)[C@@H]1CC[C@]2(C(=O)OCCCC[P+](c3ccccc3)(c3ccccc3)c3ccccc3)CC[C@]3(C)[C@H](CC[C@@H]4[C@@]5(C)CC[C@H](OC(=O)C(Cl)Cl)C(C)(C)[C@@H]5CC[C@]43C)[C@@H]12, which growth is on record?
**A.** Its growth is -5.89% (active).

**Q.** How did the growth turn out when CSc1cccc(NC(=O)Nc2nc3c(C)cccc3s2)c1 was run?
**A.** The growth was 97.1%.

**Q.** Which growth does the source give for O=C(O)c1cn(C2CC2)c2cc(N3CCN(Cc4nnc(Nc5ccccc5)o4)CC3)c(F)cc2c1=O here?
**A.** Its growth is 108%.

**Q.** Which growth does the source give for O=C1CS/C(=N/c2nnc(-c3ccc(O)cc3)s2)N1 here?
**A.** Its growth is 82%.

**Q.** How did the growth turn out when COc1ccc2c(c1)C1(C(=O)N2)C(C#N)=C(c2ccccc2)Nc2c1c(-c1ccccc1)nn2-c1ccccc1 (configuration not stated) was run?
**A.** Its growth is 78.8%.

**Q.** CCN1CCC[C@H]1c1cc(O)c2c(c1OC)C[C@H]1C[C@H]3[C@H](N)C(=O)C(C(N)=O)=C(O)[C@@]3(O)C(=O)C1=C2O was tested. Which growth did it give?
**A.** The growth was -1.89% (active).

**Q.** Which growth does the source give for O=C(/C(=C/c1ccc([N+](=O)[O-])cc1)SCc1ccccc1)c1ccc(Cl)cc1 here?
**A.** The growth was 87.6%.

From PubChem BioAssay (NCI)
